# Compound activity: PubChem, National Center for Advancing Translational Sciences (NCATS)
# p53 reactivation – re-activators of mutant p53 | H1299 p53-A138V BP100-luciferase reporter, luminescence, 24 h | Potency, µM (series often up to 92.2 µM), without a hit: at the highest dose activity change, positive = activation, hits mostly activators | 0.063% of 320,000 active | AID 504706; also: % of control where 0% means no effect; nearly all actives have a fitted effect of over 45% in size
#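 p53-null H1299 cells stably carrying temperature-sensitive p53-A138V and a BP100-luciferase reporter were pinned with compounds (4-point, 1:5 series) and held 24 hrs at 37 deg C. Luminescence was read 10 min after detection reagent.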
# FLuc counter – counter-screen for miR-21 project: firefly luciferase inhibitors or activators; 6.9% of 360,000 active; Potency, µM (titrated, usually from 57.5 µM), for the others: at the highest dose activity change, negative = inhibition, usual class: inhibitors; P08659; purified FLuc, Km substrates, luminescence inhibition;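 also: plate controls were vehicle for no effect and reference inhibitor for full effect; nearly all actives have a fitted effect of over 55% in size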
# Target sequence (P08659 whole entry, looked up): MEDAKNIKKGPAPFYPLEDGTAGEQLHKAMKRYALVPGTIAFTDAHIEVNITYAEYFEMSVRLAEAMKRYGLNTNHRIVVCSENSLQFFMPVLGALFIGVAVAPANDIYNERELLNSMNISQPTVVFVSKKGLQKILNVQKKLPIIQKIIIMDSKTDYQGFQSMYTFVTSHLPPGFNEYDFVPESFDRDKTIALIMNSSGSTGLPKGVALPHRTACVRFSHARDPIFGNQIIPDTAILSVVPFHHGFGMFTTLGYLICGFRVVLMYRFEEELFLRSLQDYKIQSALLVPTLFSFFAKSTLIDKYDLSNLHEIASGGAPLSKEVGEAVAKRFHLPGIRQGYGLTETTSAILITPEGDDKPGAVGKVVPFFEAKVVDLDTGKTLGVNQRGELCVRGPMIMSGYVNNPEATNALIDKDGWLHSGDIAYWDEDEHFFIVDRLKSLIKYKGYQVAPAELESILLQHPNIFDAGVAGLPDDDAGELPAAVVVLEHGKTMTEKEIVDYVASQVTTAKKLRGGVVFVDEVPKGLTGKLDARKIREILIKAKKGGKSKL
#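 Purified P. pyralis luciferase, 10 nM final, with Km-level 10 uM D-luciferin and 10 uM ATP in 50 mM Tris acetate pH 7.5, 10 mM Mg acetate, 0.01% Tween-20, 0.05% BSA; 6-point qHTS titration about 60 µM downward; luminescence read.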
# NPC1 prom act – activators of NPC1 promoter. Potency, µM (top dose mostly 9.22 µM), without a hit: at the highest dose activation, hits mostly activators. 2.4% of 320,000 active. Huh7 NPC1 promoter luciferase reporter, 24 h; also: % of control where 0% means no effect; nearly all actives have a fitted effect of over 60% in size
#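 Huh7 cells stably carrying NPC1 promoter–luciferase, plated in Opti-MEM with 10% FBS for 2 h, were exposed to compound in DMSO for 24 h at 37 °C; luciferase reagent was added for 10 min and luminescence read.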
# ELG1 genotoxic – inducers of genotoxicity in HEK293T ELG1-luciferase cells | HEK293T ELG1-luciferase reporter, luminescence, 16 h | Potency, µM (highest dose often 46 µM), for the others: top-dose activity change, positive = activation, most hits filed as activators | 1.3% of 330,000 active; also: % of control where 0% means no effect; nearly all actives have a fitted effect of over 60% in size
#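 HEK293T cells expressing luciferase-tagged ELG1 were treated with compound or DMSO for 16 hr at 37°C. Luciferase activity was then read after 30 min with ONE-Glo at room temperature; rising signal flags genetic stress.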
# SMN2 splice enh – SMN2 splice variant enhancement; HEK293 SMN2-luciferase splicing reporter, luminescence, 30-36 h; Potency, µM (titrated, usually from 46.1 µM), inactives show at the highest dose activity change, positive = activation, usual class: activators; 2.8% of 210,000 active; also: % of control where 0% means no effect; nearly all actives have a fitted effect of over 55% in size
#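 HEK293 cells carry an SMN2 […]–luciferase reporter in which exon 7 inclusion puts luciferase in frame. Cells were plated 10-12 h before compound addition, then incubated 30-36 h at 37C. ONE-Glo luminescence was read; sodium butyrate at 4.5 mM final served as control.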
# Rab9 promoter act – Rab9 promoter activation | Huh7 Rab9 promoter-luciferase reporter, luminescence, 24 h | Potency, µM (doses to about 9.22 µM), inactives show at the highest dose activation, negative = inhibition, actives largely listed as activators | 2.8% of 320,000 active | AID 485297; also: % of control where 0% means no effect; nearly all actives have a fitted effect of over 60% in size
#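 Huh7 reporter line, Rab9 promoter upstream of luciferase. Compound exposure 24 h at 37 °C in reduced-serum medium with 10% FBS. Read-out: luminescence.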
# * marks the source's active call; other numbers are inactive results; ? = inconclusive; . = not tested or not shown; [ ] = remark or other dose. Rows were chosen to be rich in hits. Some 7.4% of all compounds tested hit in one or more screens of this group. Calls follow the shape of the dose curve; as a rule, active = well fitted curve in the direction sought with a large enough effect; inconclusive = small, poorly fitted or top-dose-only effect, or another doubt; inactive = no such curve, though single readings can be large; an effect the other way counts as inactive or inconclusive. Potency is read from the fitted curve at half-maximal effect.
SMILES,p53 reactivation,FLuc counter,NPC1 prom act,ELG1 genotoxic,SMN2 splice enh,Rab9 promoter act
O=C(NCCCN1CCN(c2ccc(F)cc2)CC1)c1sc2ncccc2c1-n1cccc1,.,1.8%,.,.,.,.
Cc1ccc(Cn2c(C(=O)O)c(CNC3CCCCC3)c3ccc(C)cc32)cc1,.,-1.8%,.,.,.,.
Cn1cccc1CNC(=O)Nc1ccccc1,24.4%,19µM*,27.7%,?,?,?
O=C1NC(=Nc2ccccc2)S/C1=C\c1cccnc1,-4.2%,?,1.6%,6.3%,.,-0.7%
O=C(CN1CCOCC1)NCc1cc([N+](=O)[O-])ccc1O,4.1%,-5.0%,0.4%,1.0%,.,0.1%
Cc1[nH]c2ccccc2c1/C=N/NC(=O)c1ccccc1,11.3%,?,0.3%,3.6%,.,-0.8%
COC(=O)c1ccc(-c2ccc(/C=N/N3C(=O)C4C5C=CC(CC5)C4C3=O)o2)cc1 (stereo not given),-3.5%,23.9µM*,3.16µM*,-6.9%,5.01µM*,3.16µM*
COC(=O)[C@@]1(Cc2ccc(OC)cc2)[C@H]2c3cc(C(=O)N(C)C)n(Cc4ccsc4Br)c3C[C@H]2CN1C(=O)c1ccccc1,.,.,.,.,-29.4%,.
COc1cc2ccccc2cc1C(=O)Nc1ccc(C)cc1,0.8%,3.01µM*,17.5%,?,.,3.4%
Cc1ccc(CCCC(=O)O)cc1C,.,.,.,.,-6.0%[9.22 µM],.
CCOc1ccc(C(=O)Nc2cc(-c3nc4cc(OC)ccc4o3)ccc2C)cc1[N+](=O)[O-],.,6.75µM*,.,.,16.5%,.
COC(=O)c1sc2nc3c(cc2c1N)CCCC3,9.5%,3.01µM*,1.41µM*,?,10µM*,0.501µM*
CC1=C(C(=O)Nc2cc(C)ccn2)C(c2ccc(C)cc2)C2=C(CCCC2=O)N1 (stereo not given),-3.3%,3.8%,-1.7%,12.9%,10µM*,-6.6%
Cc1ccc(C(=O)c2sc3nsc(C)c3c2N)cc1,?,1.69µM*,1.12µM*,0.581µM*,10µM*,2.82µM*
CN(C)[C@H]1C(=O)C(C(=O)NCN2CCCC2)=C(O)[C@]2(O)C(=O)C3=C(O)c4c(O)cccc4[C@](C)(O)[C@H]3C[C@H]12,.,.,.,.,-6.0%[9.22 µM],.
Cc1cc(C(=O)COC(=O)c2n[nH]c3ccccc23)c(C)n1CC1CCCO1 (stereo not given),?,?,0.355µM*,?,-34.2%,0.316µM*
Cc1cccc(C(=O)Nc2ccc(C(=O)OCc3cc(=O)n4nc(C5CC5)sc4n3)cc2)c1,.,-8.5%,.,.,.,.
Cc1c(C(=O)Nc2ccccc2)oc2c1C(=O)CC(C)(C)C2,?,?,7.3%,12.0%,18.5%,-1.4%
CCS(=O)(=O)Nc1cc(-c2cn3ccc(C)cc3n2)ccc1C,.,12µM*,.,.,?,.
Cc1csc(N/N=C/c2c(F)cccc2Cl)n1,?,13.5µM*,0.2%,?,.,6.3%
C[C@H]1[C@H]2CC[C@H]3[C@@H]4CC=C5C[C@@H](N(C)C)CC[C@]5(C)[C@H]4CC[C@]23CN1C,.,.,.,.,4.0%,.
COc1ccc(/C=N/NC(=O)c2cc3cc(OC)c(OC)cc3[nH]2)cc1,0.7%,?,-1.9%,1.3%,.,0.3%
COc1cccc(C(=O)/C=C/c2ccc(N3CCCCC3)c([N+](=O)[O-])c2)c1,13.5%,8.49µM*,-1.1%,10.9%,-20.2%,-1.9%
Cc1ccccc1-c1nc2cc(NC(=O)C3CC3)ccc2o1,.,1.69µM*,0.447µM*,4.61µM*,.,0.501µM*
O=c1oc(-c2ccccc2NS(=O)(=O)c2ccccc2)nc2ccccc12,3.2%,-0.5%,-0.4%,0.2%,-16.5%,-4.4%
SMILES,p53 reactivation,FLuc counter,NPC1 prom act,ELG1 genotoxic,SMN2 splice enh,Rab9 promoter act
CCCc1ccc2oc(C(=O)NCCc3cnn(C)c3)c(C)c2c1,13.2%,13.5µM*,3.55µM*,?,.,1.78µM*
Cc1ccc(-c2cc(C(=O)NN=C3CCCC3)c3ccccc3n2)cc1,-0.7%,4.26µM*,-0.1%,2.6%,-12.2%,-4.3%
CCC(=O)Nc1ccc2c(c1)ncn2CCc1ccccc1,-0.8%,-11.0%,3.4%,9.8%,.,-3.8%[1.84 µM]
Cc1nn(-c2ccccc2)c(N)c1N=Nc1ccc2ccccc2c1,?,10.7µM*,?,?,12.6µM*,3.55µM*
CCOC(=O)Cn1cncc1-c1ccc([N+](=O)[O-])cc1,?,23.9µM*,23.4%,17.1%,?,?
Cc1ccc(N2CC(c3nnc(Cc4ccc(F)cc4)o3)CC2=O)cc1 (stereo not given),.,-6.3%,.,.,-5.8%,.
Nc1c(C(=O)N2CCOCC2)sc2nc3c(cc12)CCC3,-1.6%,7.57µM*,1.26µM*,2.91µM*,11.2µM*,0.891µM*
COc1ccccc1OCC(=O)Nc1ccccc1C(=O)Nc1cccc(C(=O)O)c1,3.7%,?,-5.7%,2.7%,.,5.7%
Cc1ccc(C(=O)NCC(=O)Nc2ccc(Cl)cc2)s1,4.2%,.,.,0.9%,.,.
Cc1cc(C)c(Cn2c(=O)n(CCC(=O)NCCc3ccccc3)c(=O)c3ccccc32)c(C)c1,.,0.6%,.,.,-7.5%,.
N/C(=N\OC(=O)COc1ccc2ccccc2c1Br)c1ccncc1,14.4%,21.3µM*,10.8%,?,1.4%,1.7%
CCOC(=O)N1CCC(N2Cc3cccc(C(=O)Nc4ccc(OC)c(OC)c4)c3C2=O)CC1,-1.4%,15.1µM*,7.6%,-11.9%,-0.7%,4.6%
Cc1csc(NC(=O)c2oc3ccccc3c2C)n1,?,1.69µM*,3.16µM*,?,.,3.55µM*
CCc1ccc(OCC(=O)N(Cc2cccs2)c2ccc(Cl)cc2)cc1,.,-2.0%,.,.,.,.
Cc1cc2c(cc1S(=O)(=O)N1CCOCC1)NC(=O)CO2,3.1%,1.4%,-0.5%,3.0%,.,-1.1%
CN(Cc1ccco1)c1ccnc(-c2cccc(NS(C)(=O)=O)c2)n1,.,.,.,.,23.1%,.
CCC(C)NC(=O)c1cc2c(Cl)nc3ccc(C)cc3c2s1 (stereo not given),.,-8.1%,.,.,6.2%,.
CC(C)(C)n1ncc2c(=O)n(Cc3ccc([S+](=O)([O-])N4CCOCC4)cc3)cnc21,.,4.0%,.,.,.,.
O=C(NC(=S)Nc1ccc(NC(=O)c2cccs2)cc1)c1cc2ccccc2o1,-9.5%,0.2%,0.1%,?,-6.9%,-6.3%
Cc1ccc(-n2nc(CO)c(C(=O)NCc3cccs3)n2)cc1,.,-7.4%,.,.,-21.4%,.
COc1ccc(C(=O)Nc2ccc(C(=O)NCCc3ccc(OC)c(OC)c3)cc2)cc1,2.2%,1.2%,-3.6%,?,.,-1.5%
CCCOc1cccc(C2c3c(oc4ccc(F)cc4c3=O)C(=O)N2CCCN2CCOCC2)c1 (stereo not given),.,1.6%,.,.,4.6%,.
CC(c1ccco1)N(C(=O)c1ccccc1F)c1ccccn1 (stereo not given),6.5%,-1.9%,-3.6%,-0.9%,6.7%,-0.2%
CC(=O)Oc1ccc2c(=O)oc(-c3ccccc3)nc2c1,.,7.57µM*,0.8%,0.8%,.,0.4%
CN1CCN(C(=O)c2cccc(NS(=O)(=O)c3ccc(Br)cc3)c2)CC1,-0.9%,.,-3.1%,-0.9%,.,-5.0%
